Screens (PubChem)
Rows were chosen to be rich in hits. Some 3.4% of all compounds tested hit in one or more screens of this group.
PLC-gamma1 inh: inhibitors of human phospholipase C gamma1. P19174. purified PLC-gamma1, fluorogenic substrate, fluorescence. inhibition, % at 12.2 µM. 0.84% of 370,000 active. AID 720700; in the data active = inhibition above about 9.5%
HGIII-sPLA2 inh: Blocks human group III sPLA2 activity. Q9NZ20. QFRET BODIPY PC-A2 liposome hydrolysis, fluorescence. inhibition, % at 12.2 µM. 0.56% of 370,000 active;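 active = inhibition above mean plus 3 SD of compounds lying within the high and low control bounds, cut at about 19% in these data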
PLCb3 inh: inhibitors of human phospholipase C beta3 | 0.18% of 370,000 active | Purified PLC-beta3, fluorogenic substrate, fluorescence | Q01970 | inhibition, % at 12.2 µM | AID 720704; in the data active = inhibition above about 11%
ADAM10 inh: ADAM10 inhibition, QFRET primary screen | O14672 | inhibition, % at 7 µM | AID 720582 | recombinant ADAM10, EDANS/DABCYL FRET peptide cleavage, 3 h | 0.62% of 370,000 active;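 active = inhibition above a per-campaign cutoff equal to the mean of compounds falling between control-based bounds plus 3 SD, cut at about 20% in these data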
ADAM17 inh: inhibitors of human ADAM17. P78536. recombinant ADAM17, EDANS/DABCYL FRET peptide cleavage. inhibition, % at 6.95 µM. 0.83% of 370,000 active. AID 720648;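 active = inhibition above the mean of compounds lying between control limits plus 3 SD, set per campaign, cut at about 8.5% in these data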
proKLK7 act: activators of human kallikrein-7 zymogen; P49862; purified proKLK7, EDANS-DABCYL substrate fluorescence; 100% is mature enzyme control, 0% vehicle; activation, % at 7 µM; 0.9% of 370,000 active; AID 652039;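 active = activation above the mean of all tested compounds plus 3 SD, computed per campaign excluding outliers beyond control limits, cut at about 13% in these data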
ADAM10 confirm: confirmation of inhibitors of human ADAM10; shares compounds with ADAM10 inh; ADAM10 QFRET peptide cleavage, EDANS fluorescence; inhibition, % at 6.95 µM; 1% of 2,100 active; AID 743208;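 active = inhibition above about 20% chosen separately for each screening run, limit read from the data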
ADAM17 counter: inhibits human ADAM17 in ADAM10 exosite counter-screen; shares compounds with ADAM10 inh; ADAM17 QFRET peptide cleavage, EDANS fluorescence; inhibition, % at 6.95 µM; 0.5% of 2,100 active;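 active = mean triplicate inhibition above the solvent-only control wells' mean plus 3 SD, cut at about 12% in these data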
Numbers stand for hits; i = inactive; nt = no result given.

SMILES | PLC-gamma1 inh | HGIII-sPLA2 inh | PLCb3 inh | ADAM10 inh | ADAM17 inh | proKLK7 act | ADAM10 confirm | ADAM17 counter
COc1ccccc1NC(=O)Nc1ccc(-n2ccc(C(F)(F)F)n2)cc1 | i | i | i | 30.1 | i | i | i | i
CCC(c1nnnn1C(C)C)N1CCN(C2CCCC2)CC1 (configuration not stated) | i | i | i | 74 | i | i | i | i
CCN1CCCCC(NC(=O)c2ccc(C)cc2)C1=O (configuration not stated) | i | i | i | i | i | i | nt | nt
COc1ccc(Cc2nnc(NC(=O)C3CC(=O)N(c4ccc(OC)cc4)C3)s2)cc1 (configuration not stated) | i | i | i | i | i | i | nt | nt
CCCC/C(O)=C1\C(=O)CC(C)(C)CC1=Nc1ccc(OC)cc1 | i | i | i | 41 | i | i | i | i
FCCCOc1ccc(-c2ccnc3ncnn23)cc1 | i | i | i | i | i | i | nt | nt
CN1CCCCc2c1nc1ccccc1c2N (tested in a mixture with another compound) | i | i | i | i | i | i | nt | nt
O=C(Cn1c(=O)oc2cc(S(=O)(=O)N3CCc4ccccc43)ccc21)NC1CCCC1 | i | i | i | i | i | i | nt | nt
CC(=O)NC1CCCCN(C(C)C)C1=O (configuration not stated) | i | i | i | i | i | i | nt | nt
CC(C)(C)c1ccc(-c2nnc(SCC(=O)c3ccc([N+](=O)[O-])cc3)n2-c2ccc(Cl)cc2)cc1 | i | i | i | i | i | i | nt | nt
CCOc1cc(S(=O)(=O)Nc2ccc(CC)cc2)ccc1Cl | i | i | i | 25 | i | i | i | i
COc1cccc(C2C(C(C)=O)=C(O)C(=O)N2Cc2ccco2)c1 (configuration not stated) | i | i | i | i | i | i | nt | nt
Cc1cc(C)n2nc(SCc3ccccc3)nc2n1 | i | i | i | 22.0 | i | i | i | i
CN(C)c1cccc(-c2cnc(N3CCC(C(N)=O)CC3)nc2)c1 | i | i | i | i | i | nt | nt | nt
CCOC(=O)COc1ccc2c(c1)c(C(C)=O)c(C)n2-c1ccc(OC)cc1 | i | i | i | 21.2 | i | i | i | i
O=C(C1CC1)N1N=C(c2cccc(Br)c2)CC1(O)C(F)(F)F (configuration not stated) | i | i | i | 81 | i | i | i | i
COc1ccc(CCNC(=O)c2cc3c(=O)n4cccc(C)c4nc3n(CCCN3CCOCC3)c2=N)cc1 | i | i | i | i | i | i | nt | nt
CCCNC(=O)COC(=O)c1ccc(OCC(=O)Nc2ccccc2OC)c(OC)c1 | i | i | i | i | i | i | nt | nt
O=C(COC(=O)c1cc(-c2cccs2)nn1-c1ccccc1)Nc1ccc(Cl)c([N+](=O)[O-])c1 | i | i | i | 21 | i | i | i | i
Cc1noc(NS(=O)(=O)c2ccc(NC(=O)/C=C/c3ccc(Br)cc3)cc2)c1C | i | i | i | 22 | i | i | i | i
O=c1c2ccccc2n(Cc2ccccc2)n1[C@@H](Cc1ccccc1)Cn1cc(-c2ccc(-c3ccccc3)cc2)nn1 | i | i | i | i | i | i | nt | nt
CCOc1cc(C=NN2CCN(Cc3ccc(C)cc3)CC2)ccc1O | i | i | i | i | i | i | nt | nt
C#CCNC(=O)C[C@H]1C[C@@]2(C(=O)OC)C(=C[C@H](COCc3ccccc3)O[C@@H]2C)N(Cc2ccccc2)C1=O | i | i | i | i | i | i | nt | nt
COc1ccc2c(c1)OC[C@H]1[C@H]2N2C(=O)CN(Cc3ccccc3)C(=O)[C@@]2(C)[C@H]1c1ccccc1 | i | i | i | 23 | i | i | i | i
CC(C)n1nnnc1C1(C)CCSCC(=O)N1Cc1cccc(C(F)(F)F)c1 (configuration not stated) | i | i | i | i | i | i | nt | nt
SMILES | PLC-gamma1 inh | HGIII-sPLA2 inh | PLCb3 inh | ADAM10 inh | ADAM17 inh | proKLK7 act | ADAM10 confirm | ADAM17 counter
O=S(=O)(Nc1ccc2ccccc2c1)c1ccccc1 | i | i | i | i | i | i | nt | nt
C[C@@H]1CCN(C2CC2)S(=O)(=O)c2ccc(N3CC[C@H](O)C3)cc2O1 | i | i | i | i | i | i | nt | nt
CCOC(=O)CCCNC(=O)OC1CCC12CCC(c1ccccc1)CC2 (configuration not stated) | i | i | i | i | i | i | nt | nt
CC(Oc1ccc(Br)cc1)C(=O)Nc1cc(Cl)ccc1N1CCN(C)CC1 (configuration not stated) | i | i | i | 20 | i | i | i | i
COc1ccc(C(=O)Nc2ccc(OC)c([N+](=O)[O-])c2)cc1Br | i | i | i | i | i | i | nt | nt
O=S(=O)(NCC(Nc1ccc(Cl)cc1)c1ccccc1)c1ccc(Cl)cc1 (configuration not stated) | i | i | i | 22.7 | i | i | i | i
CC(C)[C@H](NC(=O)[C@@H](N)Cc1ccccc1)C(=O)N1CCC2CCN(Cc3ccccc3)CC21 (some centres not stated) | i | i | i | i | i | i | nt | nt
O=C(CC(Cc1ccccc1)C(=O)O)Nc1ccc(F)cc1 (configuration not stated) | i | i | i | 21 | i | i | i | i
Cc1ccc(C(=O)NNC(=S)NC(=O)c2ccccc2)cc1 | i | 35 | i | 24 | i | i | i | i
O=C(CCN1CCN(c2ccccc2)CC1)NNC(=S)Nc1ccccc1Cl | i | i | i | 21 | 15 | i | i | i
NC(=O)c1ccsc1NC(=O)CS(=O)(=O)c1ccccc1 | i | i | i | 83.7 | i | i | i | i
COC(=O)[C@H]1C[C@@]2(n3ccc4ccccc43)c3ccccc3N(S(=O)(=O)c3ccccc3)[C@H]2N1C(=O)CNC1CCCCC1 | i | i | i | i | i | i | nt | nt
COC(=O)c1ccc(NCc2c(O)ccc(O)c2Br)cc1Cl | 9.8 | 34.4 | i | 40.6 | 17.1 | i | i | i
Cc1ccc(Oc2ccc(-c3nc(N)nc(N)n3)cc2)cc1C | i | i | i | 19.8 | i | i | i | i
CCCCCCCCN1C(=O)[C@@H](CC(=O)N2CCC(c3ccccc3)CC2)C[C@@]2(C(=O)OC)C1=C[C@H](COCc1ccccc1)O[C@@H]2C | i | i | i | i | i | i | nt | nt
CCOc1ccc(OCCC(=O)OCC(=O)Nc2cc(S(=O)(=O)N3CCOCC3)ccc2OC)cc1 | i | i | i | i | i | i | nt | nt
CN(Cc1cccc2cnccc12)C(=O)CCc1nnc(CCc2ccccc2)o1 | i | i | i | i | i | i | nt | nt
